A selection: hits, their analogues and other compounds. The true share with any hit is near 3.6%.
MazF activator: increases E. coli MazEF RNase cleavage of RNA; 350,000 tested, 0.32% active; P0AE70; FAM/BHQ RNA-DNA oligo cleavage fluorescence, 5 h; activation, % at 20 µM; in the data active = activation above about 50%
Target sequence (P0AE70 whole entry, looked up): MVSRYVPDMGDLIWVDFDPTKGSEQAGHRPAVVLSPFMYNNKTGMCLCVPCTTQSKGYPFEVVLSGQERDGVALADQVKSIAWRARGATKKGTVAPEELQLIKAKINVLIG
BoNT F protease: inhibitors of Botulinum neurotoxin F light chain protease | Multiplex microsphere protease cleavage assay, flow cytometry | inhibition, % at 10 µM | 360,000 tested, 0.22% active | AID 588497; in the data active = inhibition above about 35%, passing the limit was not always enough; inconclusive = no clear call, values can overlap the other calls
Anthrax LF inh2: blocks Bacillus anthracis lethal factor protease | P15917 | multiplex microsphere protease cleavage assay, LF | inhibition, % at 10 µM | 360,000 tested, 0.12% active | AID 588501
Bead autofluor: counter-screen for toxin protease inhibitors: compound fluorescence. 360,000 tested, 3.1% active. compound autofluorescence counterscreen, microsphere flow cytometry; stronger effect = higher value. fluorescence intensity (concentration not given with the values); in the data active = fluorescence intensity above about 16000; inconclusive = no clear call, values can overlap the other calls
BoNT-A LC inh2: BoNT A light chain protease inhibition; multiplex microsphere protease substrate cleavage, flow cytometry; inhibition, % at 10 µM; 360,000 tested, 0.17% active; AID 588499
Numbers stand for hits; n = inactive; u = inconclusive; x = not tested or not shown; ! = a repeat was not active. Rule as the data show it, unless noted: active = inhibition above about 30%; inconclusive = no clear call, values can overlap the other calls; inactive = below that.

SMILES	MazF activator	BoNT F protease	Anthrax LF inh2	Bead autofluor	BoNT-A LC inh2
CCOC(=O)C1CCN(C(=O)c2ccccc2)c2scc(-c3ccccc3)c2C1=O (stereo not given)	n	n	n	n	n
COc1cc([C@H]2[C@@H]3CCCC[C@]3(O)CCN2CC(=O)Nc2ccc(C)cc2)ccc1O	n	n	n	22835	n
O=C(c1cccc(C(F)(F)F)c1)N1CCC(O)(CS(=O)(=O)Cc2ccccc2)CC1	n	n	n	n	n
CCOC(=O)c1[nH]c(C)c(C(=O)Nc2ccc(C)c(Cl)c2)c1C	n	n	n	21453	n
CS(=O)(=O)N(CC(=O)Nc1ccccc1C(=O)NCc1ccco1)c1ccc2c(c1)OCCO2	n	n	n	23961	n
CCNC(=O)C1(C)CCN(C(=O)c2cccc(OC(F)(F)F)c2)C1 (stereo not given)	x	n	n	n	n
Cc1cc(N(CN2CCCC2=O)C(=O)c2ccc(F)cc2)no1	n	n	n	20214	n
COc1cc2c(cc1OC)C(c1ccc(Br)cc1)NCC2 (stereo not given)	n	x	x	x	x
NC(=O)NC(=O)COC(=O)c1ccccc1Oc1ccccc1	n	n	n	n	n
CCOc1ccc(S(=O)(=O)N2CN3CCN(C3)C2)cc1	n	n	n	n	n
Cc1ccc(S(=O)(=O)N2CCC(=O)N(CCOC(=O)Nc3ccc(F)cc3)CC2)cc1	n	n	n	n	n
O=C(c1csc2c1CCCC2)N1CCN(c2ccc(F)cc2)CC1	53.3	n	n	n	n
Cc1ccc(S(=O)(=O)NCC(=O)OC(C)C(=O)c2ccccc2)cc1 (stereo not given)	n	n	n	n	n
CC(C)(C)NC(=O)CSc1nc(-c2ccccc2)c(-c2ccccc2)[nH]1	n	n	n	23364	n
CCCCCC(=O)N1C[C@@H](n2cc(-c3ccc(F)cc3)nn2)[C@H](O)C[C@@H]1c1ccc(C)cc1	n	n	n	n	n
CNC(=O)COC(=O)c1ccccc1Oc1ccccc1	n	n	n	16994	n
O=C(O)CCn1c(=O)sc2ccccc21	n	n	n	n	n
CC1(C)C2([N+](=O)[O-])CN3CC1([N+](=O)[O-])CN(C2)C31CCCC1	n	n	n	17714	u
O=C(Cc1csc(N2CCOCC2)n1)N/N=C/c1ccc(O)c(O)c1O	n	n	n	n	n
C[C@H](CO)N1C[C@H](C)[C@H](CN(C)S(C)(=O)=O)OCc2cnnn2CCCC1=O	68	n	n	n	n
O=C(COc1ccccc1Cl)NCCC1=CCCCC1	n	n	n	n	n
CC(OC1=CC(=O)CCC1)C(=O)c1ccccc1 (stereo not given)	n	n	n	20377	n
CSC1=C(C#N)C(c2ccc(Cl)cc2)C2=C(CC(C)(C)CC2=O)N1 (stereo not given)	n	n	n	23927	n
CCc1ccc(N(C(=O)Cc2cccs2)C(C(=O)NC2CCCCC2)c2cn(C)nc2C)cc1 (stereo not given)	n	n	n	23253	u
FC(F)(F)c1cnc(Sc2nc3nccc(-c4ccc(Cl)cc4)n3n2)c(Cl)c1	n	n	n	20640	n
SMILES	MazF activator	BoNT F protease	Anthrax LF inh2	Bead autofluor	BoNT-A LC inh2
CCCN(CCC)C(=S)NC(=O)c1ccc(Cl)cc1Cl	n	n	n	21981	n
Clc1cccc(Cc2ccc(Cl)nn2)c1	n	n	n	n	n
COC(CNC(=O)CN1CCN(Cc2ccccc2F)C1=O)OC	n	n	n	n	n
CCC(NC(=O)c1cncc(Br)c1)c1ccccc1 (stereo not given)	n	n	n	n	n
Cc1ccc(-c2nnn(CC(=O)N(Cc3cccs3)C(C(=O)NC3CCCC3)c3ccco3)n2)o1 (stereo not given)	n	n	n	16932	n
O=C(C=C(C(=O)c1ccccc1)c1ccccc1)c1ccccc1	n	n	n	n	n
C=CCn1c(=O)c2ccccc2n2c(SCC(=O)/C(C#N)=C(\C)N)nnc12	n	n	n	24633!	u
C1=C(CCNCc2ccccc2)CCCC1	n	n	n	23029	u
C=CCNCCCCOc1c(Cl)cc(C)cc1Br	n	x	x	x	x
COc1ccc2oc(C(=O)OC(C)C(=O)N3C(C)CCCC3C)c(C)c2c1 (stereo not given)	n	n	n	n	n
Cc1ccn(CC(=O)O)c(=O)c1	n	n	n	22082	u
CCC(C)(C)n1nnnc1C(c1cc2cc(OC)ccc2[nH]c1=O)N1CCc2ccccc21 (stereo not given)	n	n	n	16186	n
Cc1ccc2cc(CN(CC(C)C)C(=O)C3CCCO3)c(=O)[nH]c2c1 (stereo not given)	n	n	n	n	n
CC[C@H](C)[C@H]1CNC(=S)N1CC1CCN(CC)CC1	n	n	n	n	n
CCC(c1nnnn1CCOC)N(Cc1cc2cc(C)c(C)cc2[nH]c1=O)CC1CCCO1 (stereo not given)	n	n	n	n	n
CS(=O)(=O)NCCSCc1c(Cl)cccc1Cl	n	n	n	17037	n
CCC(=NCCO)c1c(O)n(-c2ccc(Cl)cc2)c(=O)[nH]c1=O	n	n	n	23929	n
Cc1ccccc1CC(=O)N1CCOCC1	n	n	n	n	n
O=C(CN1CCN(c2ccccn2)CC1)N1CC(O)CO1 (stereo not given)	n	n	n	n	n
c1ccc(CN2CCN(c3nc(-c4ccccn4)nc4ccccc34)CC2)cc1	n	n	n	n	n
COc1cccc(-n2nnc3c(=O)n(Cc4ccc(Cl)cc4)cnc32)c1	n	n	n	21157	n
Cc1nn(Cc2ccc(Cl)cc2)c(=O)n1N(C)c1ncc(C(F)(F)F)cc1Cl	n	n	n	n	n
CN(CC(=O)Nn1cnnc1)S(=O)(=O)c1ccc(Br)cc1	n	n	n	18838	u
Cc1ccc(S(=O)(=O)N2CCN(CC(=O)NC3CCCc4ccccc43)CC2)cc1C (stereo not given)	n	n	n	21955!	n
CCOC(=O)c1cc(-c2ccc(OC)cc2)nc2c1c(C)nn2CCC#N	n	n	n	20850	u
SMILES	MazF activator	BoNT F protease	Anthrax LF inh2	Bead autofluor	BoNT-A LC inh2
CS(=O)(=O)NCCSCc1ccccc1	n	n	n	n	n
COCCNS(=O)(=O)c1ccc(Cl)c(C(=O)NC2CCN(Cc3ccccc3)CC2)c1	n	n	n	n	n
COc1ccc2nc(NC(=O)CSc3nnc(C)s3)sc2c1	n	n	n	21301	n
CCOC(=O)CNC(=O)COc1ccc(Cl)cc1Br	n	n	n	23269	n
CC1(C)C(=O)OC(c2cccs2)C(C)(C)C1=O (stereo not given)	n	n	n	19729	n
CCOC(=O)C1=NN(N=O)C2(CC(=O)N(c3cc(C)cc(C)c3)C2=O)C1 (stereo not given)	n	n	n	24546	n
N#CCO/N=C(\c1ccccc1)c1ccncc1	n	n	n	16207	u
Cn1c(=O)n(CC(=O)N2CCC3(CC2)OCCO3)c(=O)c2ccccc21	n	n	n	n	n
Cn1c(=O)cc(OCC(=O)N2CCN(c3cccc(C(F)(F)F)c3)CC2)c2ccccc21	n	n	n	20645	n
COC(=O)c1ccc(OC(=O)CN2C(=O)c3ccccc3C2=O)cc1	n	u	38	n	n
CCOc1ccc(Cn2c3ccc(OC)cc3c3nc4ccccc4nc32)cc1	65	n	n	n	n

Screening data from PubChem BioAssay.
